# Results reported in PubChem BioAssay AID1220 (Sanford-Burnham Center for Chemical Genomics, 2008).
# Values joined by “and” are separate entries in the source; they are usually repeats but may differ in a detail not shown here. Equal values may be shown once. The campaign covered roughly 190,000 compounds. About 1,300 (0.68%) were called active. Cut-off read from the data, not from the text of the source: active = inhibition above about 50%; inactive = the rest. This excerpt belongs to a sample that is enriched for actives. Some compounds were tested as several samples or in several runs, with calls that do not always agree.
# Molecular target: Mannose-6-phosphate isomerase (Homo sapiens) (UniProt P34949)
# Assay: human PMI inhibitors, high substrate, primary screen, biochemical, fluorescence intensity, high mannose 6-phosphate (AID 1220)
# Conditions: recombinant PMI enzyme, coupled fluorescence intensity; at 20 µM; stronger effect = higher value
# Chain of Mannose-6-phosphate isomerase (Homo sapiens) (P34949 whole entry, looked up): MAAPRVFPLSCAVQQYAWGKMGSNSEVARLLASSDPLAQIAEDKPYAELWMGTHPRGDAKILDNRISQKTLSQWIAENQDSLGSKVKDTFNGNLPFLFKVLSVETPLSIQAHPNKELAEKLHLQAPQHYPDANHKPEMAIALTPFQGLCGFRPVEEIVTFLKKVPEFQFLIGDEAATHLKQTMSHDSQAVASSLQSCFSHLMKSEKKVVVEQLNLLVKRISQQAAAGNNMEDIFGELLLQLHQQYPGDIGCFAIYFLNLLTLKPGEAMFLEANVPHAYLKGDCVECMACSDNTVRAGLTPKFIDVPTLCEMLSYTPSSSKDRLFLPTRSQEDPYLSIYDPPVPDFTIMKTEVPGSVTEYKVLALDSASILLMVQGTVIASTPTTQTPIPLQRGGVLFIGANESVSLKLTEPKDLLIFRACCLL
row,SMILES,inhibition
1,C(#CCN1CCOCC1)COC/C=C/c1ccccc1,-8.9% (inactive)
2,COc1ccc(C(C)=O)cc1CC(C(=O)c1ccc(C)cc1)N(C)C (stereo not given),4.6% (inactive)
3,CN1CCN(c2ccc(S(C)(=O)=O)cc2[N+](=O)[O-])CC1,-13.1% (inactive)
4,CCOc1ccccc1-n1c(O)c(C=Nc2ccc(N(CC)CC)cc2)c(=O)[nH]c1=O,59.3% (active)
5,O=C1NC(=O)N(Cc2ccccc2)C(=O)/C1=C/N1CCCc2ccccc21,6% (inactive)
6,CCCCNC(=O)c1c(N)n(CCCOC)c2nc3ccccc3nc12,40.9% (inactive)
7,CN(CCOc1ccc(C=C2C(=O)NC(=O)NC2=O)cc1)c1ccccn1,-5.1% (inactive)
8,O=[N+]([O-])c1ccc(NCCO)c2ncccc12,35.9% (inactive)
9,O=C(NCCCN1CCOCC1)C(Cl)(Cl)Cl,-7.8% (inactive)
10,CCN(CC)c1ccc(N=Cc2c(O)n(Cc3ccccc3)c(=O)[nH]c2=O)cc1,13.5% (inactive) and 50.6% (active)
11,CCCCn1c(O)c(C(CC)=Nc2ccc(OC)cc2OC)c(=O)[nH]c1=O,17.6% (inactive)
12,O=[N+]([O-])c1ccc(N2CCCC2)c(F)c1Br,8.1% (inactive)
13,Cc1sc2ncn(CC(=O)NCCCC(=O)N3CCC4(CC3)OCCO4)c(=O)c2c1C,-1.4% (inactive)
14,COc1ccc(CCn2c(O)c(/C=N/NC(=O)c3ccncc3)c(=O)[nH]c2=O)cc1OC,-12.8% (inactive)
15,CC(=O)OC1(c2ccccc2)CCN(C)C(C)C1C (stereo not given),-7.2% (inactive)
16,COc1ccc(N2C(=O)NC(=O)/C(=C\c3ccc([N+](=O)[O-])s3)C2=O)cc1,-53.3% (inactive)
17,CC1CCN(S(=O)(=O)c2ccc(NN=C(C#N)C#N)cc2)CC1,-24.1% (inactive)
18,O=C(Cn1cnc2sc3c(c2c1=O)CCCC3)NCCC(=O)N1CCC2(CC1)OCCO2,1.1% (inactive)
19,CCN(CC)c1ccc(N=Cc2c(O)n(CCC3=CCCCC3)c(=O)[nH]c2=O)cc1,58.1% (active)
20,O=[N+]([O-])c1ccc(N2CCCC2)c2ncccc12,22.1% (inactive)
21,O=C1NC(=O)C2(Cc3ccccc3N3CCCC32)C(=O)N1 (stereo not given),-47.2% (inactive)
22,CCC(=Nc1ccc(OC)cc1OC)c1c(O)n(C)c(=O)n(C)c1=O,53.9% (active)
23,O=C1C(=O)c2cccc3cccc1c23,44.3% (inactive)

row,SMILES,inhibition
1,CN1C(=O)C(=Cc2ccc(-c3cccc(Cl)c3)o2)C(=O)N(C)C1=O,-7.8% (inactive)
2,CCN(CC)c1ccc(N=Cc2c(O)n(-c3ccc(Cl)cc3)c(=O)[nH]c2=O)cc1,39.5% (inactive)
3,CC(C)OCCCNC(=O)c1c(N)n(Cc2cccs2)c2nc3ccccc3nc12,57.4% (active)
4,CCOc1ccccc1-n1c(O)c(C=NCCCN(CC)CC)c(=O)[nH]c1=O,-2.3% (inactive)
5,CCC(C)OC(=O)c1c(N)n(Cc2cccs2)c2nc3ccccc3nc12 (stereo not given),8.2% (inactive)
6,Cc1cc(OCc2nn[nH]n2)c2c3c(c(=O)oc2c1)CCCC3,-9.2% (inactive)
7,CC(C(=O)c1c[nH]c2ccccc12)N1CCc2ccccc2C1 (stereo not given),6.1% (inactive)
8,O=[N+]([O-])[N-][n+]1cnn(Cc2ccccc2)c1,-10.9% (inactive)
9,CCOP(=O)(OCC)C(c1ccccc1)N(C)C=O (stereo not given),1.8% (inactive)
10,CCN1CCN(Cc2cc(OC)c(OC)cc2[N+](=O)[O-])CC1,59.2% (active)
11,O=C(NC[P+](=O)O)OCc1ccccc1,-7% (inactive)
12,Cc1cc(OCC(=O)Nc2c(C)n(C)n(-c3ccccc3)c2=O)c2c3c(c(=O)oc2c1)CCC3,10.1% (inactive)
13,O=[N+]([O-])c1ccc(C2C3C(c4ccccc4)=NC4(CCCC4)N32)cc1 (stereo not given),9.1% (inactive)
14,CCOc1ccc(-n2c(O)c(C=Nc3ccc(N(CC)CC)cc3)c(=O)[nH]c2=O)cc1,18.2% (inactive)
15,C=CCn1c(O)c(C=Nc2ccc(N(CC)CC)cc2)c(=O)[nH]c1=O,4% (inactive)
16,O=C1CN=C(c2ccc(F)cc2)c2oc3ccccc3c2N1,-7.1% (inactive)
17,CCCCCn1c(=O)c(C(=O)Nc2ccncc2)c(O)c2ccccc21,-5.5% (inactive)
18,Oc1ccc(/C=N/NP(=S)(c2ccccc2)c2ccccc2)c(O)c1O,52.2% (active)
19,CC(O)CNc1ccc([N+](=O)[O-])c2cccnc12 (stereo not given),52.2% (active)
20,Cc1cccc(NC(=O)N2CCCC2)c1,-7.3% (inactive)
21,COc1ccccc1NC1(C#N)CCCCC1,38.8% (inactive)
22,COc1cc(NC(=O)CN2C3CCC2CC(O)(c2cccnc2)C3)cc(OC)c1 (stereo not given),5.3% (inactive)
23,CCN1CCN(c2cc(N3CCCC3)c([N+](=O)[O-])cc2F)CC1,25.4% (inactive)

row,SMILES,inhibition
1,COc1cc2c(cc1O)CC1c3c(cc(O)c(OC)c3-2)CCN1C (stereo not given),52.5% (active)
2,CCN(CCNc1ccc([N+](=O)[O-])c2cccnc12)S(=O)(=O)c1ccccc1,8.2% (inactive)
3,COc1cc(/C=N/NP(=S)(c2ccccc2)c2ccccc2)ccc1O,4.4% (inactive)
4,O=C(COC(=O)Cc1ccccc1)Nc1ccc(Cl)cn1,-6.1% (inactive)
5,CCCOC(=O)c1c(N)n(Cc2cccs2)c2nc3ccccc3nc12,-0.8% (inactive)
6,COc1cc(/C=C2\C(=O)NC(=O)N(c3ccc(C)cc3)C2=O)cc(OC)c1O,67.6% (active)
7,O=[N+]([O-])c1ccc(N2CCCCC2)c2ncccc12,72.6% (active)
8,CC(=NCCN1CCCCC1)c1c(O)n(-c2ccc(Cl)cc2)c(=O)[nH]c1=O,2.8% (inactive)
9,Cc1ccccc1NC1(C#N)CCCCC1,-0.6% (inactive)
10,O=C1CCCN1c1ccc(S(=O)(=O)O)cc1 (tested in a mixture with another compound),-11.1% (inactive)
11,O=C(c1ccc2c(c1)OCO2)C1CCCN(CC2CCCCC2)C1 (stereo not given),12.9% (inactive)
12,CC(C)[C@H]1C(=O)N2CCC[C@H]2[C@]2(O)O[C@](NC(=O)[C@@H]3C=C4c5cccc6[nH]cc(c56)C[C@H]4N(C)C3)(C(C)C)C(=O)N12,0.6% (inactive)
13,O=[N+]([O-])c1ccc(N2CCCCCC2)c2ncccc12,63.7% (active)
14,CCN(CC)c1ccc([N+](=O)[O-])c2cccnc12,67.2% (active)
15,O=[N+]([O-])c1ccc(N2CCNCC2)c2ncccc12,29% (inactive)
16,Cc1nonc1OCCNCCNc1ccc([N+](=O)[O-])c2cccnc12,39% (inactive)
17,CN1CN=C(N[N+](=O)[O-])N(Cc2ccco2)C1,-10.4% (inactive)
18,C=CCn1c(O)c(C(CC)=Nc2cc(OC)ccc2OC)c(=O)[nH]c1=O,55.7% (active)
19,CC1CN(c2ccc([N+](=O)[O-])c3cccnc23)CC(C)N1 (stereo not given),63.1% (active)
20,CN(C)[C@@H]1C(=O)C(C(N)=O)=C(O)[C@@]2(O)C(=O)C3=C(O)c4c(O)ccc(Cl)c4[C@@](C)(O)C3C[C@@H]12 (stereo not given in full),16.4% (inactive)
21,CCOC(=O)c1c(C)n(Cc2ccccc2)c2ccc(O)cc12,40.8% (inactive)
22,CN(C)C(=O)Oc1ccc(-c2nnco2)cc1,2.3% (inactive)
23,Oc1ccccc1/C=N/NP(=S)(c1ccccc1)c1ccccc1,10.4% (inactive)

row,SMILES,inhibition
1,COc1cc(/C=C2/C(=O)NC(=O)N(c3ccccc3)C2=O)ccc1O,1.2% (inactive)
2,O=[N+]([O-])c1ccc(NCCCN2CCOCC2)c2ncccc12,57.5% (active)
3,CN1CCN(c2ccc([N+](=O)[O-])c3cccnc23)CC1,63.5% (active)
4,CCOP(=O)(OCC)C(O)c1ccc(OC)c(OC)c1 (stereo not given),2.3% (inactive)
5,COc1ccc(OC)c(N2C(=O)NC(=O)/C(=C/c3ccc([N+](=O)[O-])s3)C2=O)c1,56.6% (active)
6,Cc1ccnc(-n2c(-c3ccccc3)nc3ccccc3c2=O)c1,15.9% (inactive)
7,COCCNC(=O)c1c(N)n(CCC(C)C)c2nc3ccccc3nc12,34.1% (inactive)
8,CN1C[C@H](CO)C=C2c3cccc4[nH]cc(c34)C[C@H]21,65.5% (active)
9,Cc1nonc1OCCNc1ccc([N+](=O)[O-])c2cccnc12,33.9% (inactive)
10,CCN(CCNc1ccc([N+](=O)[O-])c2cccnc12)S(=O)(=O)c1ccc(Cl)cc1,36.7% (inactive)
11,CNC(=O)Oc1cccc(-c2cn3cc(Cl)ccc3n2)c1,3% (inactive)
12,CN(C)c1ccc(N=Cc2c(O)n(CCC3=CCCCC3)c(=O)[nH]c2=O)cc1,28.9% (inactive)
13,CCOc1cc(C2C(C#N)=C(N)Oc3c2c(=O)oc2ccccc32)ccc1OC(=O)c1cccs1 (stereo not given),2.8% (inactive)
14,OC1(c2cccnc2)CC2CCC(C1)N2Cc1nnnn1Cc1ccccc1 (stereo not given),-8.1% (inactive)
15,CCN(CC)c1ccc(N=Cc2c(O)n(-c3ccccc3C)c(=O)[nH]c2=O)cc1,19.9% (inactive)
16,CCC(CO)Nc1ccc([N+](=O)[O-])c2cccnc12 (stereo not given),38.6% (inactive)
17,CCN(CC)C(=O)c1ccc(N2C(=O)C3CC=C(Cl)CC3C2=O)cc1 (stereo not given),-1.5% (inactive)
18,Cc1ccc(-n2c(O)c(/C=N/N3CCOCC3)c(=O)[nH]c2=S)cc1,29% (inactive)
19,COc1cc2c(cc1OC)-c1c(OC)c(OC)cc3c1C(C2)N(C)CC3 (stereo not given),39.3% (inactive)
20,CCCC1=C(C(=O)OCC)C2(C(=O)Nc3ccc(C)cc32)C(C#N)=C(N)O1 (stereo not given),8.5% (inactive)
21,N#Cc1cc2c(nc1SCC(=O)Nc1ccc(Cl)cc1)C1CCN2CC1,-2.2% (inactive)
